MbtI inh: MbtI salicylate synthase inhibition; 0.89% of 100,000 active; purified MbtI enzyme, fluorescence intensity read-out; inhibition, % (no concentration beside the values); in the data active means inhibition mostly above about 56%, no sharp cut-off; inactive means mostly below about 77%
AID504770: E. coli YBA685 growth inhibition, screen for V. cholerae RctB inhibitors; E. coli YBA685 rctB-dependent plasmid, OD600 growth, 3 h; stronger effect = lower value; z-score (test concentration not listed); 0.27% of 130,000 active; AID 504770; in the data active means z-score below about -2, passing the limit was not always enough
Mtb MenB inh: blocks the Mycobacterium tuberculosis MenB enzyme; MenB enzyme assay, absorbance read-out; inhibition, % (no concentration beside the values); 0.43% of 100,000 active; in the data active means inhibition above about 21%, passing the limit was not always enough
Polio RdRp inh: inhibitors of poliovirus RNA polymerase binding and polymerization | P03300 | poliovirus polymerase elongation, fluorescence polarization; stronger effect = lower value | % elongation, % (compound at 16.7 µg/mL) | 0.66% of 150,000 active | AID 588519; in the data active means % elongation below about 90%
Target sequence (P03300 1749-2209 limits assumed): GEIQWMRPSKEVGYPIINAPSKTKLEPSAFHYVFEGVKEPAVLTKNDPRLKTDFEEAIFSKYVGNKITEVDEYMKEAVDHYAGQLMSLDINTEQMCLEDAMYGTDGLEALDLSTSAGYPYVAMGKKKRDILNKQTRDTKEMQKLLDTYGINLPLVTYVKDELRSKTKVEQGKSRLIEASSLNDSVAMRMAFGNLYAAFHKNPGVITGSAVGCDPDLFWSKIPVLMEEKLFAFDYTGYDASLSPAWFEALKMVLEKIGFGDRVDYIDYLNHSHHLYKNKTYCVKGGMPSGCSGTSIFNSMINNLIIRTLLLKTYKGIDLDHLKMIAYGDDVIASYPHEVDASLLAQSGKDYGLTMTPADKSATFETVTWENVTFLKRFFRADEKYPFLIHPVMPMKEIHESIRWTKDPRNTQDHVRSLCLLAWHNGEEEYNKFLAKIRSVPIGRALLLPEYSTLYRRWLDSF
Numbers without * were called inactive. Shown are actives, neighbours in structure and some others; about 1.4% of the full set was active somewhere.

For Cc1ccc(CNC(=O)C(C)n2nc(C)c3ccccc32)cc1 (stereo not drawn) the results were AID504770 -0.3.
O=C1CSC(=O)N1CCc1ccccc1 was read as MbtI inh -7, AID504770 -0.6, Mtb MenB inh -33 and Polio RdRp inh 102.
`NNC(=O)c1nn(-c2ccccc2)c(=O)c2c(N)scc12` gave MbtI inh 41, AID504770 0.35, Mtb MenB inh 1 and Polio RdRp inh 91.
Cc1ccc(NNC(=S)NC(=O)C2CC2)c(C)c1 was read as MbtI inh 95*, AID504770 0.65, Mtb MenB inh -55 and Polio RdRp inh 100.
`O=C(COC(=O)CSc1n[nH]c(-c2ccccc2)n1)NC1CCCCC1` gave AID504770 0.9, Mtb MenB inh 11 and Polio RdRp inh 84*.
Screening O=C(Cn1cnc2c(nc3n2CCCCC3)c1=O)NC1CCCCCC1 returned MbtI inh 7, AID504770 -2.1*, Mtb MenB inh -18 and Polio RdRp inh 102.
`CCCNC(=O)N(C)c1ncnnc1NC` gave MbtI inh -4, AID504770 -0.4, Mtb MenB inh 29* and Polio RdRp inh 100.
For O=C1COc2ccc(-c3csc(=Nc4ccc(F)cc4)n3/N=C/c3ccc(O)c(O)c3)cc2N1 the results were MbtI inh 6, AID504770 -0.15, Mtb MenB inh -60 and Polio RdRp inh 83*.
Cc1ccc(O)c(C(=O)c2cnn(C(=O)Cc3csc(C)n3)c2)c1 was read as MbtI inh -13, AID504770 1.4, Mtb MenB inh -27 and Polio RdRp inh 86*.
Screening O=C(O)c1cnc2ccccn2c1=O returned MbtI inh 90, AID504770 0.85, Mtb MenB inh 27* and Polio RdRp inh 102.
CCC(NC(N)=O)C(=O)O (stereo not drawn) was read as MbtI inh -5, AID504770 -0.5, Mtb MenB inh 6 and Polio RdRp inh 99.
CCN(c1ccccc1)S(=O)(=O)c1ccc(C(=O)OCC#N)cc1 was read as MbtI inh -1, AID504770 -0.4, Mtb MenB inh 12 and Polio RdRp inh 66*.
Screening C/C(=N\NC(N)=S)c1ccc(O)cc1 returned MbtI inh 32, AID504770 -1.2, Mtb MenB inh -24 and Polio RdRp inh 104.
Screening CCOc1ccc2nc(NC(=O)C(CC(C)C)NS(=O)(=O)c3ccc4c(c3)oc(=O)n4C)sc2c1 (stereo not drawn) returned AID504770 1.7.
Screening N/C(Cc1nc2ccccc2[nH]1)=N\O returned MbtI inh -3, AID504770 -0.3, Mtb MenB inh 44* and Polio RdRp inh 106.
Cc1cc(=O)[nH]c(SCc2cn3ccccc3n2)n1 was read as AID504770 -1.4.
`CN1C(=O)NC(=O)/C(=C\C=C\c2ccccc2)C1=O` gave MbtI inh 84*, AID504770 -0.35, Mtb MenB inh -40 and Polio RdRp inh 102.
For Cc1ccc(-c2nn(-c3ccccc3)cc2/C=C2\SC(=S)N(CCCC(=O)O)C2=O)cc1 the results were MbtI inh 1, AID504770 -0.7, Mtb MenB inh -44 and Polio RdRp inh 102.
For Cc1cc(C)c(C#N)c(SCC(=O)Nc2ccccc2C#N)n1 the results were Polio RdRp inh 103.
For C=CCN(CC=C)Cn1c(=S)oc2ccc(S(=O)(=O)Nc3ccc(OC)cc3)cc21 the results were MbtI inh 85*, AID504770 0.05, Mtb MenB inh -23 and Polio RdRp inh 93.
For CSc1ncc2c(n1)-c1ccccc1N(C)S2(=O)=O the results were MbtI inh 65, AID504770 -0.9, Mtb MenB inh 0 and Polio RdRp inh 101.
`COc1ccc(C2C(C#N)=C(N)OC3=C2C(=O)CCC3)cc1` (stereo not drawn) gave MbtI inh 11, AID504770 -0.15, Mtb MenB inh -19 and Polio RdRp inh 102.
Screening O=c1cc(-c2c(F)c(F)c(F)c(F)c2F)oc2ccccc12 returned AID504770 -0.65.
`O=c1[nH]nc(SCc2cn3ccccc3n2)c(=O)[nH]1` gave MbtI inh 54, AID504770 -2.5, Mtb MenB inh -11 and Polio RdRp inh 32*.
For CCn1nnnc1SCC(=O)Nc1ccccc1 the results were MbtI inh -8, AID504770 -0.85, Mtb MenB inh 17 and Polio RdRp inh 102.
`O=c1nc2ccccn2c2c1c(=O)[nH]c1ccccc12` gave MbtI inh 3, AID504770 0.1, Mtb MenB inh 62* and Polio RdRp inh 102.
CC(=O)N(c1ccc(Cl)cc1)C1C=CS(=O)(=O)C1 (stereo not drawn) was read as AID504770 -2.5*.

Screens (PubChem BioAssay)
